Among the test systems are SR leukemia; RPMI-8226 leukemia; OVCAR-8 ovarian; OVCAR-5 ovarian; OVCAR-4 ovarian; SK-OV-3 ovarian; IGROV1 ovarian; OVCAR-3 ovarian; HS 578T breast; NCI/ADR-RES ovarian; T-47D breast; BT-549 breast; MDA-MB-435 melanoma; SW-620 colon; MCF7 breast; HCT-116 colon; HCC-2998 colon; KM12 colon; MDA-MB-468 breast.
What all share (assay): NCI-60 one-dose screen, 48 h (100 = growth as untreated, 0 = no growth, -100 = all killed)
Holding throughout (conditions): 10 µM unless noted

This is part of a sample that, as a whole, favours compounds with a hit. Of some 83,000 tested, about 20% had one in any assay.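 In brief: 96-well plates, 48 h treatment, single concentration, percent growth endpoint.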 A number with no mark means an inactive call. Activity calls are given as the source filed them. Rule for the calls: active = growth percent below 10; inactive = the rest.

For `CCCSc1nc(NCCc2c[nH]c3ccccc23)c(C#N)c(-c2ccc(F)cc2)n1`, the growth was 6.1% (active) in the assay on SR leukemia; 38.4% in the assay on RPMI-8226 leukemia; 65.2% with OVCAR-8 ovarian; 82.6% in the assay on OVCAR-5 ovarian; 70.7% in the assay with OVCAR-4 ovarian; 72.3% in the assay with SK-OV-3 ovarian. Moreover, the growth in the assay on IGROV1 ovarian is 85.8%; in the assay with OVCAR-3 ovarian, 84.9%; in the assay with HS 578T breast, 34.9%; in the assay on NCI/ADR-RES ovarian, 49.5%; in the assay on T-47D breast, 26.4%; with BT-549 breast it was 64.5%. The growth is 72.9% with MDA-MB-435 melanoma; 55.7% with SW-620 colon; 35.3% in the assay on MCF7 breast; 22.6% in the assay with HCT-116 colon; 44.4% in the assay with HCC-2998 colon; 31.3% in the assay on KM12 colon. Further, the growth with MDA-MB-468 breast is 44.4%.

Turning to `CN(C)c1nc(NCCNS(=O)(=O)c2ccc(C(=O)/C=C/c3ccc(F)cc3)cc2)nc(Nc2ccc(F)cc2)n1`, the growth was -34.5% (active) with SR leukemia; -15.4% (active) in the assay on RPMI-8226 leukemia; -96.2% (active) with OVCAR-8 ovarian; -97.4% (active) in the assay with OVCAR-5 ovarian; -82% (active) in the assay with OVCAR-4 ovarian; -0.953% (active) in the assay on SK-OV-3 ovarian. The growth with IGROV1 ovarian is -84.6% (active); with OVCAR-3 ovarian, -97.4% (active); in the assay with HS 578T breast, -11.3% (active); in the assay on NCI/ADR-RES ovarian it was -91.6% (active); in the assay with T-47D breast, -42.1% (active); with BT-549 breast, -88.7% (active). Further, the growth in the assay on MDA-MB-435 melanoma was -92.6% (active); in the assay on SW-620 colon it was -95.3% (active); in the assay on MCF7 breast, -82.8% (active); in the assay on HCT-116 colon, -86.8% (active); in the assay with HCC-2998 colon, -95.9% (active); with KM12 colon, -93.6% (active).

For the compound `Cc1cccc(NC(=O)[C@]23CCC(C)(C)CC2C2=CCC4[C@@]5(C)C[C@@H](O)[C@H](O)[C@@](C)(CO)C5CC[C@@]4(C)[C@]2(C)CC3)c1` (stereo partly specified), the growth is -26% (active) in the assay with SR leukemia; 2.61% (active) in the assay with RPMI-8226 leukemia; 39.3% in the assay on OVCAR-8 ovarian; -28.9% (active) in the assay with OVCAR-5 ovarian; 23.5% in the assay with OVCAR-4 ovarian; 36.9% in the assay with SK-OV-3 ovarian. The growth is 35.6% in the assay on IGROV1 ovarian; 41.3% with OVCAR-3 ovarian; 31% in the assay with HS 578T breast; 7.61% (active) with NCI/ADR-RES ovarian; 13.5% in the assay with T-47D breast; 8.83% (active) in the assay with BT-549 breast. The growth is 25.5% in the assay on MDA-MB-435 melanoma; 33.2% in the assay on SW-620 colon; -6.63% (active) in the assay with MCF7 breast; 1.25% (active) in the assay on HCT-116 colon; -64% (active) with HCC-2998 colon; 3.56% (active) with KM12 colon. Moreover, in the assay with MDA-MB-468 breast, the growth was -8.73% (active).

In the case of `C=C1CCC2C3(C)COC(c4cc(F)cc(F)c4)OC3CCC2(C)C1CC(O)C1=CCOC1=O` (stereo unspecified), the growth with SR leukemia is 28.6%; in the assay on RPMI-8226 leukemia, 11%; with OVCAR-8 ovarian, 16.2%; in the assay with OVCAR-5 ovarian, 87%; with OVCAR-4 ovarian, 53.1%; with SK-OV-3 ovarian, 102%. For the same compound, the growth is 60.1% in the assay with IGROV1 ovarian; 61.4% in the assay with OVCAR-3 ovarian; 70.4% with HS 578T breast; 14.5% with NCI/ADR-RES ovarian; 40.5% in the assay with T-47D breast; -12.9% (active) in the assay with BT-549 breast. In addition, the growth in the assay on MDA-MB-435 melanoma is 60%; with SW-620 colon it was -44.2% (active); with MCF7 breast it was 15.3%; in the assay on HCT-116 colon, -33.8% (active); in the assay with HCC-2998 colon, 45.8%; with KM12 colon, 60.5%. Also, the growth in the assay with MDA-MB-468 breast is 70.7%.

As for `O=C(/C=C/Nc1ccc(Cl)cc1)c1ccc2c(c1)Nc1ccccc1S2`, the growth in the assay with SR leukemia is 58.1%; in the assay with RPMI-8226 leukemia, 62.3%; in the assay with OVCAR-8 ovarian, 12.4%; with OVCAR-5 ovarian, 83.4%; in the assay on OVCAR-4 ovarian it was 2.72% (active); in the assay with SK-OV-3 ovarian, 20.7%. Besides, the growth in the assay with IGROV1 ovarian was 39.5%; with OVCAR-3 ovarian, 61.5%; in the assay with HS 578T breast, 8.24% (active); in the assay with NCI/ADR-RES ovarian, 25.7%; in the assay with T-47D breast, 62.1%; in the assay on BT-549 breast, 24.6%. Also, the growth was 55.1% in the assay on MDA-MB-435 melanoma; 54.8% in the assay on SW-620 colon; 40.1% in the assay with MCF7 breast; 39.2% in the assay with HCT-116 colon; 44.2% in the assay on HCC-2998 colon; 69.3% in the assay with KM12 colon. In addition, in the assay on MDA-MB-468 breast, the growth was 43.4%.

Consider `CCCCSc1nc(NCCc2c[nH]c3ccccc23)c(C#N)c(-c2ccc(F)cc2)n1`, for which the growth is 5.24% (active) in the assay on SR leukemia; 49.7% in the assay on RPMI-8226 leukemia; 75.1% with OVCAR-8 ovarian; 97.3% with OVCAR-5 ovarian; 76.1% with OVCAR-4 ovarian; 83% in the assay on SK-OV-3 ovarian. The growth with IGROV1 ovarian is 92.3%; in the assay with OVCAR-3 ovarian it was 74.3%; with HS 578T breast, 58.3%; in the assay with NCI/ADR-RES ovarian it was 58.2%; with T-47D breast, 48.5%; with BT-549 breast, 101%. Also, the growth was 73.1% in the assay on MDA-MB-435 melanoma; 60.4% in the assay with SW-620 colon; 44.8% in the assay with MCF7 breast; 26.5% in the assay with HCT-116 colon; 64.9% in the assay with HCC-2998 colon; 32% in the assay on KM12 colon. The growth in the assay on MDA-MB-468 breast is 69.8%.

For the compound `Cc1ccc(NC(=O)[C@]23CCC(C)(C)CC2C2=CCC4[C@@]5(C)C[C@@H](O)[C@H](O)[C@@](C)(CO)C5CC[C@@]4(C)[C@]2(C)CC3)cc1` (stereo partly specified), the growth in the assay with SR leukemia was -11.8% (active); in the assay with RPMI-8226 leukemia, -29.1% (active); in the assay with OVCAR-8 ovarian, 44.9%; in the assay with OVCAR-5 ovarian it was 6.37% (active); in the assay with OVCAR-4 ovarian it was 38.7%; in the assay with SK-OV-3 ovarian it was 28.4%. The growth with IGROV1 ovarian is 54.3%; in the assay on OVCAR-3 ovarian, 41.2%; in the assay with HS 578T breast it was 32.4%; in the assay on NCI/ADR-RES ovarian it was 31.4%; with T-47D breast it was 10.4%; with BT-549 breast, 0.29% (active). For the same compound, the growth in the assay with MDA-MB-435 melanoma was 26.2%; with SW-620 colon it was 40.1%; in the assay with MCF7 breast, 4.26% (active); in the assay on HCT-116 colon, 6.55% (active); in the assay with HCC-2998 colon it was -6.83% (active); with KM12 colon it was -22.3% (active). Besides, in the assay with MDA-MB-468 breast, the growth is 0.813% (active).

For the compound `NS(=O)(=O)c1ccc(N=Nc2c(O)n(CC(=O)Nc3ccccc3)c3ccccc23)cc1`, the growth in the assay on SR leukemia was 18.5%; in the assay with RPMI-8226 leukemia, 42.7%; in the assay on OVCAR-8 ovarian it was 11.3%; in the assay on OVCAR-5 ovarian, 74.5%; in the assay with OVCAR-4 ovarian, 57.3%; in the assay on SK-OV-3 ovarian, 25.2%. Further, the growth in the assay with IGROV1 ovarian was 38.9%; in the assay on OVCAR-3 ovarian, 20.8%; with HS 578T breast, 52%; in the assay with NCI/ADR-RES ovarian, 64.3%; with T-47D breast, 60.8%; in the assay with BT-549 breast, 25.5%. Besides, the growth was 9.55% (active) with MDA-MB-435 melanoma; -17.4% (active) in the assay on SW-620 colon; 14.9% with MCF7 breast; -45.3% (active) with HCT-116 colon; 12.9% in the assay with HCC-2998 colon; 13.9% in the assay with KM12 colon. Further, the growth with MDA-MB-468 breast is 36.5%.

The values above are taken from PubChem BioAssay (NCI).
